# According to PubChem BioAssay (NCATS):
# Several values for one entry are separate records, joined by “and”; a condition that tells them apart may be missing. Identical values can stand only once. Results filed as inconclusive are left out. Activity calls are given as the source filed them. Unless noted, calls follow the shape of the dose curve; as a rule, active = well fitted curve in the direction sought with a large enough effect; inconclusive = small, poorly fitted or top-dose-only effect, or another doubt; inactive = no such curve, though single readings can be large; an effect the other way counts as inactive or inconclusive.
# Legend:
# [1] = biological target: Cytochrome P450 2C9 (Homo sapiens) (UniProt P11712); test: Cytochrome P450 family 2 subfamily C member 9 (CYP2C9) small molecule antagonists: luciferase biochemical (cell-free) qHTS assay (AID 1645842; active = well fitted curve in the direction sought with a large enough effect in the repeat runs; an effect the other way counts as inactive or inconclusive; also: nearly all actives have a fitted effect of over 55% in size; also: potency is read from the fitted curve at half-maximal effect; as to activity change, negative = inhibition: % is scaled to controls: 0 for no effect and ±100 for the full control effect)
# Sequence of Cytochrome P450 2C9 (Homo sapiens) (P11712 whole entry, looked up): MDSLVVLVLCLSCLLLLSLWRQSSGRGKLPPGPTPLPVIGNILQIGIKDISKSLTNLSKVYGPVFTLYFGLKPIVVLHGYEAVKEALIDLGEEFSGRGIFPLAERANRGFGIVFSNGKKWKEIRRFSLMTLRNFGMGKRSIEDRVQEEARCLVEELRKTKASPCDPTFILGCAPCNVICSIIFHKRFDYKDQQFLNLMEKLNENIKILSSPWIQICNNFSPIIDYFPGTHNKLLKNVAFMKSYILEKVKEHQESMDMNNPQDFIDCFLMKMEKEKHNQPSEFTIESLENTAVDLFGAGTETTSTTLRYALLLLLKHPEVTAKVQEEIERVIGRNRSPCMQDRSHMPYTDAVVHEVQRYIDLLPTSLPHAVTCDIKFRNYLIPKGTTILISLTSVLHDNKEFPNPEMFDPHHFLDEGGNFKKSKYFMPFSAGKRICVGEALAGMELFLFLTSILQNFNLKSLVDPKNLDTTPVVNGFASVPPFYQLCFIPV
# How it was run: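 Luminescence, after 20 min with luciferin detection reagent, reflected CYP2C9 turnover during a 1 h NADPH-driven reaction at 37C. Enzyme-substrate mix contained 0.4% bovine serum albumin and was preincubated with compound 10 min at room temperature.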
# [2] = Primary qHTS for inhibitors of nuclear receptor binding SET domain protein 2 (NSD2) in an isogenic RCH-ACV NSD2 p.E1099K mutant (9B) (AID 1645876); also: nearly all actives have a fitted effect of over 70% in size; also: potency is read from the fitted curve at half-maximal effect
# [3] = Primary qHTS for inhibitors of nuclear receptor binding SET domain protein 2 (NSD2) in an RCH-ACV wild type WT cells (2C) (AID 1645877); also: nearly all actives have a fitted effect of over 70% in size; also: potency is read from the fitted curve at half-maximal effect
# [4] = biological target: Catechol O-methyltransferase (Homo sapiens) (UniProt P21964); test: Confirmatory Screen for Target Class Profiling of Small Molecule Inhibitors of Methyltransferases (AID 1745852; calls by dose curve; also: potency is read from the fitted curve at half-maximal effect; as to activity change, negative = inhibition: % is scaled to controls: 0 for no effect and ±100 for the full control effect); details: MTase-Glo luminescence, SAH detection, recombinant enzyme; measured here: COMT max response; stronger effect = lower value
# Sequence of Catechol O-methyltransferase (Homo sapiens) (P21964 whole entry, looked up): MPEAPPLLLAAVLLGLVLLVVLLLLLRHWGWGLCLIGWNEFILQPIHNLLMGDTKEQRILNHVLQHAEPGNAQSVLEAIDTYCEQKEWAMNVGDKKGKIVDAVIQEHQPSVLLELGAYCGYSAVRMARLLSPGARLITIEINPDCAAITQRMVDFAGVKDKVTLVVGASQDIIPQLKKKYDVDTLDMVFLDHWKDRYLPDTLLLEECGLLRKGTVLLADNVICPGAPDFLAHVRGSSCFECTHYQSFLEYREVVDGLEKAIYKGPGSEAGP
# [5] = biological target: Guanidinoacetate N-methyltransferase (Homo sapiens) (UniProt Q14353); test: as above; details: activity change, negative = inhibition: at 57.3 µM (top of the series) unless noted
# [6] = biological target: Nicotinamide N-methyltransferase (Homo sapiens) (UniProt P40261); test: as above; details: MTase-Glo luminescence, SAH detection, recombinant enzyme; measured here: NNMT max response; stronger effect = lower value
# Sequence of Nicotinamide N-methyltransferase (Homo sapiens) (P40261 whole entry, looked up): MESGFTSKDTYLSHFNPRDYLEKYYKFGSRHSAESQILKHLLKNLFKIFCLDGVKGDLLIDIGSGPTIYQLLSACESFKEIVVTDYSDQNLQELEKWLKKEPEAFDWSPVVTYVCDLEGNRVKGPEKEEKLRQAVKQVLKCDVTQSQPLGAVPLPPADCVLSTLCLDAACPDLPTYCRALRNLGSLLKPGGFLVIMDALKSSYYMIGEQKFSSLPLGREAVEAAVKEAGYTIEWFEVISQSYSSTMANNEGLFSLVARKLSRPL
# [7] = biological target: Phenylethanolamine N-methyltransferase (Homo sapiens) (UniProt P11086); test: as above; details: MTase-Glo luminescence, SAH detection, recombinant enzyme; measured here: PNMT max response; stronger effect = lower value
# Sequence of Phenylethanolamine N-methyltransferase (Homo sapiens) (P11086 whole entry, looked up): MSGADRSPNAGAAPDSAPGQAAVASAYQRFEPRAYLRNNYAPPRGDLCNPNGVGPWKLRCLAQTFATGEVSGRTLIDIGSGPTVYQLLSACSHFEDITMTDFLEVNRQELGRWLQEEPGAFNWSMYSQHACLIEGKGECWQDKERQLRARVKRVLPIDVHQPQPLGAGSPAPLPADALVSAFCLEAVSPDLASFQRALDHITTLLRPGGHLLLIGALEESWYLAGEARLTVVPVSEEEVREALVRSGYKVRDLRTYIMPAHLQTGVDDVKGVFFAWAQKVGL
# [8] = NCATS anti-infectives library activity on HEK293 viability as a counter-qHTS vs the C. elegans viability qHTS (AID 1745854);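 also: HEK293 cells exposed to compounds for 24 hr before the viability read; % is scaled to controls: 0 for no effect and ±100 for the full control effect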
# How it was run: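 Cytotoxicity in human HEK293 cells is measured by ATP-dependent CellTiter-Glo luminescence following a 24 hr incubation with titrated library compounds at 37C. Top final concentration is 41.7 uM.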
# [9] = NCATS anti-infectives library activity on the primary C. elegans qHTS viability assay (AID 1745855; calls by dose curve; also: potency is read from the fitted curve at half-maximal effect)
# How it was run: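 Viability is taken from GFP fluorescence of PE254-GFP-FLuc C. elegans imaged by laser cytometry over 7 days. Ten L1 worms per well grow at 21 °C on TOP10 E. coli capsules with titrated compound; levamisole marks toxicity.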
compound,measurement,setting,value
COc1cc(N2CCC(N)CC2)ccc1Nc1ncc(Cl)c(-c2c[nH]c3ccccc23)n1,Potency,[1],3.01 µM (active)
same,Potency,[2],1.45 µM (active) and 1.66 µM (active)
same,Potency,[3],1.63 µM (active) and 2.35 µM (active)
same,activity,[4],-32.1%
same,Potency,[5],24.1 µM (active)
same,activity,[6],-35.8%
same,activity,[7],-27%
COc1ccc(N2CCN(C(=O)c3cc4c(s3)-c3ccccc3S(=O)(=O)C4)CC2)cc1,Potency,[1],10.7 µM (active)
same,Potency,[2],inactive
same,Potency,[3],inactive
Cc1cc2sc(NC(=O)Cc3ccccc3)nc2cc1Cl,Potency,[1],inactive
same,Potency,[2],inactive
same,Potency,[3],inactive
CN(C)CCN(Cc1ccc(-c2ccc(CNCCc3ccccc3)cc2)cc1)C(=O)CCC1CCCC1,Potency,[1],19 µM (active)
same,Potency,[2],2.58 µM (active)
same,Potency,[3],2.3 µM (active)
Cc1ccc(O)cc1Nc1ccnc(Nc2cccc(C(N)=O)c2)n1,Potency,[1],1.9 µM (active)
same,Potency,[2],4.59 µM (active)
same,Potency,[3],4.09 µM (active)
CC(C)(O)C(=O)N1CCN(c2ccc(C(F)(F)F)c(C3=C(c4c[nH]c5ccccc45)C(=O)NC3=O)c2)CC1,Potency,[1],3.79 µM (active)
same,Potency,[2],1.15 µM (active)
same,Potency,[3],1.03 µM (active)
same,activity,[4],-37.9%
same,Potency,[5],30.4 µM (active)
same,activity,[6],-37%
same,activity,[7],-34.7%
Cc1cc(NC(=O)c2cccc(NC(=O)/C=C/CN(C)C)c2)ccc1Nc1nccc(-c2cccnc2)n1,Potency,[1],16.9 µM (active)
same,Potency,[2],4.61 µM (active)
same,Potency,[3],4.59 µM (active)
same,activity,[4],-3.09%
same,"activity change, negative = inhibition",[5],1.37%
same,activity,[6],-3.09%
same,activity,[7],-2.64%
CC(C)(C)Sc1c(CC(C)(C)C(=O)O)n(Cc2ccc(Cl)cc2)c2ccc(OCc3ccc4ccccc4n3)cc12,Potency,[1],1.69 µM (active)
same,Potency,[2],inactive
same,Potency,[3],inactive
same,activity,[4],1.57%
same,Potency,[5],inactive
same,activity,[6],-17.1%
same,activity,[7],-5.18%
OC1(CN2CCC(COc3noc4cccc(O[C@@H]5CCOC5)c34)CC2)CCOCC1,Potency,[1],9.52 µM (active)
same,Potency,[2],inactive
same,Potency,[3],inactive
OC(c1ccc(-c2ccc(CN3CCN(Cc4ccncc4)CC3)cc2)c(F)c1)(C(F)(F)F)C(F)(F)F,Potency,[1],1.34 µM (active)
same,Potency,[2],inactive
same,Potency,[3],inactive
CN1CCN(C2=Nc3ccccc3Nc3ccc(OS(=O)(=O)C(F)(F)F)cc32)CC1,Potency,[1],10.7 µM (active)
same,Potency,[3],16.3 µM (active)
CCC(CC)C(c1ccc(Nc2nc3ccccc3s2)cc1)n1cncn1 (stereo not given),Potency,[1],0.952 µM (active)
same,Potency,[2],18.6 µM (active)
same,Potency,[3],18.6 µM (active)
same,activity,[4],-3.56%
same,"activity change, negative = inhibition",[5],-4.47%
same,activity,[6],-14.5%
same,activity,[7],-5.31%
CCCN1CCC=C(c2cc(-c3ccc(C)cc3)no2)C1,Potency,[1],inactive
same,Potency,[2],inactive
same,Potency,[3],inactive
same,outcome,[8],inactive
same,Potency,[9],6.48 µM (active)
